IL1B secr inh: qHTS for Inhibitors of Inflammasome Signaling: IL-1-beta AlphaLISA Primary Screen. THP-1 LPS/ATP IL-1B secretion, AlphaLISA, 16 h; hits give low values. activity change, % at 57.5 µM. hit rate 4.7% among 360,000. AID 743279, 2014; in the data active means activity change below about -50%; inconclusive means mostly about -30% to -49%
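THP-1 cells pretreated 1 hr with compounds (up to 57.5 uM final), then stimulated with LPS (250 ng/mL final) plus ATP (1.25 mM final); secreted IL-1B measured by AlphaLISA after 16 hr, decreased signal indicating inhibition.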
HT1080NT lethal: qHTS for induction of synthetic lethality in tumor cells producing 2HG: qHTS for the HT-1080-NT fibrosarcoma cell line. AID 686970, 2013. Potency, µM (series often up to 46.1 µM), hits mostly cytotoxic. HT-1080-NT fibrosarcoma viability, CellTiter-Glo ATP luminescence, 48 h. hit rate 1.6% among 360,000;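 further: NT is the 2HG producing partner of a matched IDH1 knockdown line; nearly all actives have a fitted effect of over 55% in size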
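A 48-hour cytotoxicity screen used HT-1080-NT cells plated 2 hours before compound delivery. ATP-based CellTiter-Glo luminescence measured viability, normalized to DMSO and no-cell controls.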
DT40 TDP1 no CPT: qHTS for Inhibitors of human tyrosyl-DNA phosphodiesterase 1 (TDP1): qHTS in cells in absence of CPT; DT40 Tdp1-/- hTDP1 cells, no CPT, ATP luminescence, 48 h; Potency, µM (doses to about 46.2 µM), usual class: inhibitors; hit rate 15% among 420,000; further: nearly all actives have a fitted effect of over 55% in size
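Cells were dispensed at 400 per well, compounds added by pin tool, plates incubated ≥48 hr at 37 °C, then CellTiter-Glo added for 30 min at room temperature before luminescence reading. Line: DT40 Tdp1-/- complemented with hTDP1; camptothecin omitted.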
HT1080 IDH1KD tx: qHTS for induction of synthetic lethality in tumor cells producing 2HG: qHTS for the HT-1080-IDH1KD cell line | AID 686971, 2013 | Potency, µM (titrated, usually from 46.1 µM), hits mostly cytotoxic | hit rate 2% among 360,000 | HT-1080 IDH1 knockdown viability, ATP luminescence, 48 h
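Viability of IDH1-knockdown HT-1080 fibrosarcoma cells was assessed by CellTiter-Glo after 48 h at 37 °C with titrated compound; concentration-effect curves were classified by fit quality and response size.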
TDP1 cell CPT: qHTS for Inhibitors of human tyrosyl-DNA phosphodiesterase 1 (TDP1): qHTS in cells in presence of CPT | hit rate 12% among 420,000 | Potency, µM (series often up to 46.2 µM), usual class: inhibitors | chicken DT40 Tdp1-/-;hTDP1 cells + 20 nM CPT, ATP luminescence, 48 h | AID 686979, 2013; further: nearly all actives have a fitted effect of over 55% in size
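Chicken DT40 Tdp1-/- cells stably complemented with human TDP1 were seeded at 400 cells/well in medium containing 20 nM camptothecin, exposed to pin-transferred compounds, and grown at 37 °C for at least 48 hr. Viability was read as ATP luminescence.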
ELG1 repair inh: qHTS screen for small molecules that inhibit ELG1-dependent DNA repair in human embryonic kidney (HEK293T) cells expressing luciferase-tagged ELG1 | HEK293T ELG1-luciferase reporter, luminescence, 16 h; DNA damage induced by 5-fluorouridine | Potency, µM (top dose mostly 46.1 µM), actives largely listed as inhibitors | hit rate 2.3% among 330,000; further: nearly all actives have a fitted effect of over 55% in size
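Cells (2,000 per well) received 5-fluorouridine plus test compound or DMSO and were incubated 16 hr at 37 °C, 5% CO2. Luciferase activity was read by luminescence 30 min after ONE-Glo addition; signal suppression marked inhibition of damage-induced ELG1 function.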
A number is an active result; – = inactive; ? = inconclusive; · = no result given. A selection: hits, their analogues and other compounds. The true share with any hit is near 19%. Unless noted, the call rests on the fitted dose curve; in most records, active means well fitted curve in the direction sought with a large enough effect; inconclusive means small, poorly fitted or top-dose-only effect, or another doubt; inactive means no such curve, though single readings can be large; an effect the other way counts as inactive or inconclusive.

SMILES	IL1B secr inh	HT1080NT lethal	DT40 TDP1 no CPT	HT1080 IDH1KD tx	TDP1 cell CPT	ELG1 repair inh
O=C(NCc1ccccc1)C1=C[C@H](c2ccc3c(c2)OCO3)C[C@H](OCc2ccc(CO)cc2)O1	–	–	?	–	6.51µM	·
CCN(CC(=O)Nc1c(F)cccc1F)C(=O)CCc1nc2sc3c(c2c(=O)[nH]1)CCCC3	–	–	–	–	–	–
CCOC(=O)C1CCCN(Cc2cn3c(-c4cccc(Br)c4)nnc3s2)C1 (stereo unspecified)	·	·	?	·	–	·
CN(C)CCNC(=O)c1cccc(-c2cnc3c(NC=O)cc(-c4cccc(F)c4)cn23)c1	–	?	?	?	?	·
CC(C)Cn1c(SCC(=O)N(C)c2c(N)n(Cc3ccccc3)c(=O)[nH]c2=O)nc2ccccc21	–	–	–	–	–	–
Cc1ccc(C(C)C)c(OCC(=O)Nc2ccc(N3CCOCC3)cc2N2CCOCC2)c1	–	–	18µM	–	23µM	18µM
NC(=O)/C=C\C(=O)Nc1cccc(C(F)(F)F)c1	-105	?	21µM	10µM	5.2µM	–
Cc1ccc(OCC(=O)N(Cc2ccco2)C2CCS(=O)(=O)C2)cc1 (stereo unspecified)	–	–	–	–	–	–
CCN(C[C@H]1N[C@@](Cc2ccccc2)(C(=O)OC)[C@H]2C(=O)N(C)C(=O)[C@@H]12)C(=O)COC	–	–	–	–	–	–
Cc1c(C(=O)N(Cc2ccco2)Cc2ccccc2Cl)oc2ccc(F)cc12	·	·	14.6µM	·	?	·
COc1ccc(/C=C/c2ccc3ccccc3[n+]2C)c(OC)c1OC	·	·	1.12µM	·	1.41µM	·
Cc1ccc(C)c(N2CCN(C(c3ccccc3)c3nnnn3C(C)(C)C)CC2)c1 (stereo unspecified)	–	–	18.4µM	–	–	·
COc1ccc(OC)c(-c2ccnc(-n3ncc(C(=O)N(C)CCO)c3C3CC3)n2)c1	·	·	–	·	–	·
Cc1oc(-c2cccc(Br)c2)nc1CN1CCC(C(=O)NCc2ccccc2)CC1	·	·	?	·	18.4µM	·
CC(C)(C)OC(=O)[C@H](Cc1ccccc1)NC(=O)c1ncn2c1c(=O)[nH]c1ccc(Br)cc12	–	–	3.3µM	–	4.6µM	·
CNCC(=O)N[C@@H](CCCN=C(N)N)C(=O)N[C@H](C(=O)N[C@@H](Cc1ccc(O)cc1)C(=O)N[C@H](C(=O)N[C@@H](Cc1cnc[nH]1)C(=O)N1CCC[C@H]1C(=O)N[C@@H](C)C(=O)O)C(C)C)C(C)C	·	·	–	·	–	·
CC(=O)NCCn1c(SCC(=O)c2ccccc2)nc2ccccc2c1=O	?	–	?	–	?	–
CCOc1[nH]n(-c2ccccc2)c(=O)c1C=Nc1ccccc1	–	?	5.8µM	?	6.5µM	?
Cc1cc(C(=O)N[C@H](c2ccccc2)[C@@]2(C)C[C@@H]2[C@@H](C)C(=O)Nc2ccc3ccccc3c2)no1	-54	–	26µM	–	?	?
Cc1ccc2[nH]c(CSc3nnc(NC(=O)c4ccc(Cl)cc4)s3)cc(=O)c2c1	·	·	–	·	–	·
Nc1nn2c(-c3ccccc3)cc(=O)[nH]c2c1N=Nc1ccc(Br)cc1	–	–	16µM	–	?	–
O=C1/C(=C/c2cccnc2)Sc2ccccc21	–	–	?	–	26µM	–
CCOC(=O)c1ccc(NC(=S)NNC(C)(C)C)cc1	–	–	5.8µM	–	5.8µM	?
COc1cc(/C=C(\C#N)C(=O)NCC2CCCO2)ccc1OCCC(C)C (stereo unspecified)	–	–	16.4µM	–	20.6µM	–
Cc1ccccc1OCCCCn1c(CCNC(=O)C(C)(C)C)nc2ccccc21	·	·	8.2µM	·	13µM	·
SMILES	IL1B secr inh	HT1080NT lethal	DT40 TDP1 no CPT	HT1080 IDH1KD tx	TDP1 cell CPT	ELG1 repair inh
O=c1nc(/C=C/c2cc([N+](=O)[O-])ccc2Cl)cc(C(F)(F)F)[nH]1	-94	–	23µM	–	?	?
O=C(c1ccc(Cl)cc1)n1nc(-c2ccccc2)nc1NCc1ccco1	·	·	–	·	–	·
COc1ccc(Cn2ccnc2SCC(=O)Nc2ccc3c(c2)OCCO3)cc1	·	·	–	·	?	·
CC(OC(=O)CC1CC2CCC1C2)C(=O)Nc1cccc(S(=O)(=O)N2CCOCC2)c1 (stereo unspecified)	–	–	–	–	–	–
Cc1cc(/C=N/NC(=O)c2ccncc2)c(C)n1-c1ccccc1	–	–	–	–	–	?
Cc1ccc(Cc2c(C)c(C#N)c3[nH]c4ccccc4n3c2=O)cc1	–	–	23µM	–	?	18µM
CCCCC(=O)N(c1ccc2oc(C)c(C(C)=O)c2c1)S(=O)(=O)c1ccc(F)cc1C	·	·	10µM	·	15µM	·
Cc1nc(Nc2cccc(O)c2)c2c3c(sc2n1)CCC3	–	?	21µM	–	18µM	?
COc1cccc(N2CCN(C(=O)c3ccc4ccccc4c3)CC2)c1	–	–	?	–	?	–
O=C(CSc1nncn1-c1ccccc1F)NC1CC1	–	–	–	–	–	?
COC(=O)/C=C/C(=O)Nc1cccnc1	–	–	?	–	16.4µM	–
CN(C)C(=O)CN1C(=O)c2cccc3cccc1c23	–	–	–	–	–	–
CC(=O)c1cccc(-c2ccnc3c2CC(C(=O)NCc2ccncc2)O3)c1 (stereo unspecified)	–	–	?	–	?	·
CC#CC(=O)N1CCC(CCC(=O)N(C)Cc2ccccc2)CC1	?	–	–	–	–	?
CS(=O)(=O)Nc1cccc2cccnc12	–	–	4.61µM	–	4.61µM	–
COC(=O)Cc1[nH]n(-c2nc3ccccc3s2)c(=O)c1C(C)=Nc1ccc(Cl)cc1	–	?	21µM	–	10µM	?
COCCN(C(=S)Nc1ccc(C)cc1C)C(C)c1cccs1 (stereo unspecified)	–	–	?	–	?	–
CCOc1ccc(S(=O)(=O)Nc2cc(Cl)ccc2O)cc1	–	?	?	23µM	?	–
CC(=O)c1c(C)n(-c2cccc(Cl)c2)c2ccc(O)cc12	–	–	0.52µM	–	?	?
CCN1CCCC1CNC(=O)c1cn(CC)c2ccc(S(=O)(=O)N3CCCCCC3)cc2c1=O (stereo unspecified)	·	·	·	·	·	–
O=C(Nc1ccc2nc3n(c(=O)c2c1)CCCC3)c1ccccc1F	–	–	–	–	–	?
COc1cc(/C=N/Nc2ncc(C(F)(F)F)cc2Cl)cc(OC)c1O	–	–	?	–	?	13µM
Cc1cccc(COCCN2CCN(S(=O)(=O)c3ccccc3)CCC2=O)c1	–	–	–	–	–	–
CCCC(=O)Nc1ccc2nc(SCc3ccc(C)cc3)sc2c1	·	·	?	·	–	·
